D3 antag: qHTS of D3 Dopamine Receptor Antagonist: qHTS | AID 652054, 2013 | D(3) dopamine receptor (Homo sapiens), P35462 | D3R cells, DiscoveRx beta-arrestin luminescence, antagonist mode; stronger effect = lower value | hit rate 2.5% among 360,000 | max response, negative = inhibition, %; in the data active = max response below about -50%; inconclusive = no clear call, values can overlap the other calls; also: % is scaled to controls: 0 for no effect and ±100 for the full control effect
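Cells expressing the human receptor were seeded at 1500 cells/well, incubated overnight at 37 degrees C in 5% CO2, then exposed to library compounds with dopamine controls for 90 minutes at 37 degrees C before luminescent detection.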
GLP1R inv ag: qHTS of GLP-1 Receptor Inverse Agonists (Inhibition Mode); Glucagon-like peptide 1 receptor (Homo sapiens), P43220; HEK293 GLP-1R CRE-luciferase, luminescence, 24 h; GLP-1R form is constitutively active; Potency, µM (titrated, usually from 38.3 µM), without a hit: at the highest dose activity change, negative = inhibition, hits mostly inhibitors; hit rate 1.6% among 410,000; also: potency is read from the fitted curve at half-maximal effect; % is scaled to controls: 0 for no effect and ±100 for the full control effect; nearly all actives have a fitted effect of over 55% in size
Target sequence (P43220 whole entry, looked up): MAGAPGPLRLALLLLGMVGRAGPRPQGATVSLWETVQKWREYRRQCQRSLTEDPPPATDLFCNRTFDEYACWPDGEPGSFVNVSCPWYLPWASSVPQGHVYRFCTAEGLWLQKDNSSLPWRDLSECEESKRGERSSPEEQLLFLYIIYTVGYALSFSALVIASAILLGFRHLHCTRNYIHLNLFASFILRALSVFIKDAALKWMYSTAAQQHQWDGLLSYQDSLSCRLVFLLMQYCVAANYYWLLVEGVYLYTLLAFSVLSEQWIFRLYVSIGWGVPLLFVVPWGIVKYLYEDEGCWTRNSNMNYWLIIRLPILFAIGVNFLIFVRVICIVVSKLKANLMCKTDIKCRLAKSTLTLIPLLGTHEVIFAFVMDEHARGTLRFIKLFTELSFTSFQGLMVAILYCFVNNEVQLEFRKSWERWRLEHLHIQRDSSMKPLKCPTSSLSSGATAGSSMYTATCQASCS
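Using stably transfected HEK293 (constitutively active GLP-1R, cAMP-luciferase reporter), compounds were incubated 24 hr and luciferase measured by luminescence.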
ClpP mod: qHTS Assay for Activators of ClpP | ATP-dependent Clp protease proteolytic subunit (Bacillus subtilis (strain 168)), P80244 | purified B. subtilis ClpP, FRET peptide cleavage, 20 min | Potency, µM (titrated, usually from 57.5 µM), without a hit: at the top dose activity change, negative = active | hit rate 1.9% among 340,000 | AID 651965, 2013; active = well fitted falling curve with a large enough effect; inconclusive = small, poorly fitted or top-dose-only effect; inactive = no such curve, though single readings can be large or run the other way; also: potency is read from the fitted curve at half-maximal effect; the source files actives as falling curves though it sought activators and does not explain the sign; nearly all actives have a fitted effect of over 65% in size
Target sequence (P80244 whole entry, looked up): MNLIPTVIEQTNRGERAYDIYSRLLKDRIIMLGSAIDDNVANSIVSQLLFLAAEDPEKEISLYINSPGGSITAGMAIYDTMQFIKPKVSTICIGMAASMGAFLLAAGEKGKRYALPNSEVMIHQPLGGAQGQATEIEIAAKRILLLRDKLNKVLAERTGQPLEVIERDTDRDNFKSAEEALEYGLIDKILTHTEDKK
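Buffer: 100 mM Tris/HCl pH8, 100 mM KCl, 0.05% low protease BSA, 2.5% glycerol, 0.01% Tween-20. ClpP 10 microg/mL final; 20 min RT; delta FRET normalized to ADEP and DMSO controls.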
GLP-1R agonist: qHTS of GLP-1 Receptor Agonists; Glucagon-like peptide 1 receptor (Homo sapiens), P43220; HEK293 GLP-1R CRE-luciferase, luminescence, 4-6 h; cells express a hypersensitive GLP-1R form; Potency, µM (titrated, usually from 45.6 µM), for inactives: at the top dose activation, usual class: activators; hit rate 0.007% among 380,000; also: potency is read from the fitted curve at half-maximal effect; % of control where 0% means no effect
DRD3 agonist: qHTS of D3 Dopamine Receptor Agonist: qHTS; hit rate 0.58% among 410,000; max activation, %; D3R DiscoveRx beta-arrestin cells, luminescence, 90 min; D(3) dopamine receptor (Homo sapiens), P35462; in the data active = max activation above about 30%; also: 0% is about no effect
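Agonist mode: compounds and dopamine controls were applied to plated cells for 90 min at 37 degrees C after an overnight attachment at 1500 cells/well. Luminescent read-out followed 30 - 60 minutes at room temperature with DiscoveRx detection reagent.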
GLP1R cytotox: qHTS of GLP-1 Receptor Inverse Agonists: Cytotox Screen. HEK293 cAMP-luciferase reporter cells, luminescence, 24 h. Potency, µM (doses to about 38.3 µM), for inactives: top-dose activity change, negative = inhibition, most hits filed as inhibitors. hit rate 0.13% among 410,000;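 also: loss of luciferase light is scored as toxicity; potency is read from the fitted curve at half-maximal effect; % is scaled to controls: 0 for no effect and ±100 for the full control effect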
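Step one: seed cells (200 cells/uL, DMEM with 10% Nu serum, 1% pen-strep). Step two: 12-hour incubation at 37 deg C. Step three: pin 23 nL compound, incubate 24 hr. Step four: add luciferase reagent, read luminescence 12 min later.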
Numbers without * were called inactive; ? = inconclusive; . = not tested or not shown; [ ] = dose if it differs, or a comment. Compounds with a hit are over-represented: about 5.7% of the library has one in this group of screens. Unless noted, calls follow the shape of the dose curve; as a rule, active = well fitted curve in the direction sought with a large enough effect; inconclusive = small, poorly fitted or top-dose-only effect, or another doubt; inactive = no such curve, though single readings can be large; an effect the other way counts as inactive or inconclusive.

SMILES	D3 antag	GLP1R inv ag	ClpP mod	GLP-1R agonist	DRD3 agonist	GLP1R cytotox
C=CCn1c(O)c(/C=C2/C=c3ccccc3=N2)c(=O)[nH]c1=S	-6.1	8.7%	.	-2.2%	6.9	-3.6%
CCCCC(=O)NC(=S)Nc1nnn(CCC)n1	-29.3	11.2µM*	.	2.8%	-6.1	?
Cc1ccc(-c2cc(C(=O)N3CCN(c4ncccn4)CC3)c3ccccc3n2)cc1	18.4	?	?	-4.1%	16.1	?
CC(C)NC(C)Cc1ccc(I)cc1 (stereo unspecified)	-88.7*	20.6%	2.7%	-5.9%	-20.9	-11.1%
Cc1ccc(C(=O)N/N=C/c2ccc(-c3cccc(Cl)c3)o2)cn1	19.2	7.94µM*	-10.5%	-3.7%	5.1	?
CCN1CCN(Cc2ccc(C)cc2C)CC1	-71.7*	2.6%	1.0%	-2.5%	-2.1	4.4%
O=C(CN1CCNCC1)N1CCOCC1	21.0	32.3%	1.4%	-2.1%	5.9	0.1%
COC(CN(C(=O)CCl)C(C(=O)NC1CCCCC1)c1ccccc1C)OC (stereo unspecified)	1.0	10µM*	1.6%	-9.7%	-0.6	?
Cc1ccc2scc(N3CCN(C)CC3)c(=O)c2c1	.	21.0%	-24.2%	.	3.1	1.0%
O=c1[nH]c(O)c(N=Nc2ccc(Cl)c(S(=O)(=O)Nc3ccccc3Cl)c2)c(=O)[nH]1	23.6	?	-1.6%	-2.9%	3.8	-14.6%
N#CC(C#N)=C1C=CC=CN1/C(=C\c1ccco1)C(=O)c1ccc(Cl)cc1	-108.1*	5.62µM*	-1.7%	-30.0%	-6.0	67.4%
O=c1c(C=NCc2cccs2)c(O)n(C2CCCCC2)c(=O)n1C1CCCCC1	0.0	?	-2.6%	-1.7%	-11.8	13.3%
COc1ccc(Cl)cc1NC(=O)C1CCN(c2nnc(C)c3c(C)n(-c4ccccc4)nc23)CC1	.	6.3%	28.2µM*	.	-14.0	-7.1%
O=C1CC(N2CCC(n3c(=O)[nH]c4ccccc43)CC2)C(=O)N1Cc1ccccc1 (stereo unspecified)	-15.6	?	-2.9%	1.8%	1.4	14.7%
COC(=O)C(O)(c1ccc(NC(=O)c2ccccc2)cc1)C(F)(F)F (stereo unspecified)	6.4	-8.0%	0.1%	11.4%	-0.7	1.0%
O=C(Nc1ccc2nn(-c3ccccc3)nc2c1)c1ccc2c(c1)OCCO2	0.0	?	8.91µM*	-18.6%	0.4	?
C=CCC[C@@H](Cc1ccc(F)cc1)C(=O)OC[C@@H](C)NC(=O)[C@@H](CC=C)CC(=O)N[C@H](CO)Cc1ccccc1	0.0	?	1.8%	3.1%	0.0	-9.8%
O=c1[nH]c(=O)n(C2CCCCCC2)c(O)c1C=NCCCN1CCOCC1	-61.4*	0.7%	?	-1.1%	-5.7	4.7%
NP(=O)(OCCCc1ccccc1)c1ccccc1 (stereo unspecified)	-14.8	-5.0%	0.8%	3.7%	35.6*	-13.3%
Cc1cc(C)cc(N2C(=O)NC(=O)/C(=C\C=C\c3ccco3)C2=O)c1	-15.2	?	15.8µM*	-26.6%	1.0	-3.2%
Nc1c(C(=O)OCc2ccccc2)c2nc3ccccc3nc2n1Cc1cccs1	-13.0	0.0%	28.2µM*	-10.0%	16.1	-18.3%
CCOc1ccccc1CN1C2CCC1CC(c1ccc(C)cc1)C2 (stereo unspecified)	-70.2*	?	2.4%	-0.5%	-27.4	-24.3%
CSc1ccccc1C(=O)C1CCCN(Cc2cccc(C)n2)C1 (stereo unspecified)	-6.9	11.2µM*	.	3.9%	-9.4	?
CCCCN(CC)CCCNC(=O)c1ccc2c(c1)N(Cc1ccc(C)cc1)C(=O)c1ccccc1S2	.	?	0.1%	.	-29.7	?
CCN(CC)CCc1c[nH]c2ccccc12	.	.	.	-6.5%[147 µM]	-7.0	.
SMILES	D3 antag	GLP1R inv ag	ClpP mod	GLP-1R agonist	DRD3 agonist	GLP1R cytotox
CC1CCC(NC(=O)Cn2c(=O)oc3ccccc32)CC1 (stereo unspecified)	-50.7*	36.1%	-3.5%	6.5%	-7.6	?
c1ccc(CCc2ccc3n2Cc2cnnn2-c2ccccc2-3)cc1	-20.2	11.2µM*	3.9%	0.7%	-6.3	-0.9%
Cn1cc(C(=O)OCC(=O)NC2CCCCC2)c2ccccc21	-12.5	-23.6%	-2.5%	-3.2%	-11.0	0.3%
CCCCn1nnnc1C(c1cccc2ccccc12)N1CCC2(CC1)C(=O)NCN2c1ccccc1 (stereo unspecified)	?	?	-19.9%	-0.4%	-10.3	?
O=C(Nc1ccc(Cl)c(Cl)c1)Nc1ccc(Br)cc1F	17.0	?	-9.1%	-20.8%	2.8	?
CC[C@@H](O)C(C[C@@H](C)N(C)C)(c1ccccc1)c1ccccc1	.	.	.	-0.4%[96 µM]	7.3	.
CN(C)C(=O)CNC(=O)Cc1ccccc1	.	.	.	?	1.9	.
CN1CCc2cccc(Cl)c2CC1	-78.3*	-3.9%	2.2%	-1.8%	-71.1	-3.6%
COc1cc(CC(C)N)cc(OC)c1OC (stereo unspecified)	.	.	.	-1.6%[110 µM]	13.2	.
C=C1C(=O)OC2CC3(C)OC3CCC(C)=CC(OC(C)=O)C12 (stereo unspecified)	-51.9*	?	-5.1%	-3.9%	-9.9	?
Cc1ccc(NC(=O)N2CCN(c3cc(-c4noc(C)n4)ccc3C)CC2)c(F)c1	.	?	-0.5%	-1.6%	0.0	-11.4%
CCCCNc1ccc2c3c(cccc13)C(=O)N(CCCC)C2=O	17.6	7.08µM*	-1.2%	9.5%	16.1	410.7%
COc1ccc(-c2cc(C(=O)N3CCN(c4ccccc4OC)CC3)c3cc(C(C)C)ccc3n2)cc1	.	8.91µM*	?	.	-4.1	-17.2%
Cc1nc2ccccc2c(=O)n1-c1ccccc1Cl	.	.	.	23.4%[96 µM]	8.1	.
COc1ccc(C(=O)C(C)(C)NO)cc1	9.0	5.3%	2.1%	18.0%	-7.1	4.2%
CNC(C)Cc1ccccc1OC (stereo unspecified)	.	.	.	0.7%	-12.3	.
CCOc1ccc(S(=O)(=O)N(CC(=O)NCCc2ccc(OC)c(OC)c2)c2ccccc2)cc1	.	?	-1.3%	1.9%	5.8	-14.7%

Screening data deposited in PubChem by National Center for Advancing Translational Sciences (NCATS).
